Screening results (PubChem BioAssay)
Only some compounds are listed: those with a hit (about 22% of all), similar ones and a draw of the others.
CYP2C19 inh: human CYP2C19 inhibition; P33261; CYP2C19 Supersomes, luciferin-H EGE luminescence, 30 min; inhibition, % at 5 µM; 96,000 tested, 21% active;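 active means CYP2C19 inhibition above a set limit at 5 µM in the primary screen, cut at about 50% in these data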
CYP2C9 act: CYP2C9 (human) activation. recombinant CYP2C9, luciferin-H conversion, luminescence; stronger effect = higher value; factor 1 = untreated enzyme, 0 = blocked. AID 1024. 96,000 tested, 1.4% active. activation factor at 5 µM;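 active means activation factor of 2 or more for CYP2C9 at a 5 µM dose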
Target sequence (P11712 whole entry, looked up): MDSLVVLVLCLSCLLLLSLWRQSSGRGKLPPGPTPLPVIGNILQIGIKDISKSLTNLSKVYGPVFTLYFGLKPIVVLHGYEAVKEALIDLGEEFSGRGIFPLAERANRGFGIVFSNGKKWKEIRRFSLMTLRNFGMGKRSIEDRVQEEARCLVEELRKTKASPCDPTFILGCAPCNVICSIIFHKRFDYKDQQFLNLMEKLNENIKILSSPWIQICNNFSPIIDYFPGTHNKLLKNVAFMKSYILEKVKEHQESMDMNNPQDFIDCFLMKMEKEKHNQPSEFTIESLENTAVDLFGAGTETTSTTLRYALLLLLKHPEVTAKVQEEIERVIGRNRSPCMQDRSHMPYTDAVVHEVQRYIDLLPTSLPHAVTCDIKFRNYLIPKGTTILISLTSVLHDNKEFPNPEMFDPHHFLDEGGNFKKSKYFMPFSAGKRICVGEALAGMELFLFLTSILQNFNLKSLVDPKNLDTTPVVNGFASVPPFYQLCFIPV
Measles CPE: protection of cells from measles virus | Measles virus-infected cells, CPE protection, absorbance | protection (pct of control), % at 4 µM | 140,000 tested, 1.5% active; in the data active means protection mostly above about 24%, no sharp cut-off; inactive means mostly below about 26%
CYP2C19 act: activators of human cytochrome P450 2C19. P33261. recombinant CYP2C19, luciferin-H EGE luminescence; stronger effect = higher value; 0 = fully inhibited enzyme, 1 = untreated enzyme. 96,000 tested, under 10 active. activation factor at 5 µM;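 active means activation factor of at least 2 at 5 µM in the primary screen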
CYP2C9 inh: human CYP2C9 inhibition; P11712; CYP2C9 Supersomes, luciferin-H conversion, luminescence; inhibition, % at 5 µM; 96,000 tested, 20% active; AID 777;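 active means blocking of liver enzyme CYP2C9 beyond about 50% at 5 µM, limit read from the data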
Large screens that a line does not name were inactive.

COc1ccc(C)cc1S(=O)(=O)Nc1ccc(F)cc1	CYP2C19 inh 87.9, CYP2C9 inh 72.3
COC(=O)c1[nH]c2cccc(Cl)c2c1NC(=O)CN(C)C1CCCCC1	CYP2C9 inh 63.3
O=C(c1cc(-c2ccco2)on1)N1CCN(c2ccccc2)CC1	CYP2C19 inh 84, CYP2C9 inh 87
Cc1ccc(C)c2[nH]c(=O)c(CCNC(=O)CC(C)(C)C)cc12	none
Cc1ccc(S(=O)(=O)N2CCC(O)(c3cccnc3)CC2)cc1	CYP2C19 inh 54, CYP2C9 act 2.1
CCN(CC)C(=O)C(C)OC(=O)COc1ccc(Cl)cc1C (stereo not drawn)	none
O=C(CCCCCn1c(=S)[nH]c2cc3c(cc2c1=O)OCO3)N1CCN(C(=O)c2ccco2)CC1	CYP2C9 inh 64.5
CC(=O)Nc1ccc(Nc2ccc(N3C(=O)CCCC3=O)cc2[N+](=O)[O-])cc1	none (no result: CYP2C19 inh, CYP2C9 act, CYP2C19 act, CYP2C9 inh)
Cc1ccc(S(=O)(=O)Nc2ccc(NC(=O)Nc3ccc(F)cc3F)cc2)cc1	none (no result: CYP2C19 inh, CYP2C9 act, CYP2C19 act, CYP2C9 inh)
Cc1ccc(NC(=S)C2=C(O)c3sccc3N(C)S2(=O)=O)cc1	CYP2C9 inh 95.0
O=C(N/N=C/c1cccs1)c1cc(-c2ccncc2)nc2ccccc12	none (no result: CYP2C19 inh, CYP2C9 act, CYP2C19 act, CYP2C9 inh)
O=C(C1CCCN1C(=O)c1cccs1)N1CCc2ccccc21 (stereo not drawn)	CYP2C19 inh 54
Cc1cccc(C)c1N(CC(=O)Nc1cc(Cl)ccc1Oc1ccccc1)S(C)(=O)=O	CYP2C9 inh 66.0
CCOc1cc(C)c(Cl)cc1S(=O)(=O)NCCOC	none (no result: CYP2C19 inh, CYP2C9 act, CYP2C19 act, CYP2C9 inh)
CCCC(=O)Nc1ccc(C(=O)NN=C(C2CC2)C2CC2)cc1	none (no result: CYP2C19 inh, CYP2C9 act, CYP2C19 act, CYP2C9 inh)
CC1CN(C(=O)c2cc3c(=O)n4ccccc4nc3s2)CC(C)O1 (stereo not drawn)	none
Cc1cc(C)c(S(=O)(=O)n2c([N+](=O)[O-])cnc2C)c(C)c1	none (no result: CYP2C19 inh, CYP2C9 act, CYP2C19 act, CYP2C9 inh)
Cc1cc(C)c(S(=O)(=O)N(CC(=O)O)C2CCCCC2)c(C)c1	none
CCCS(=O)(=O)n1nc(-c2ccc(Br)cc2)cc1N	CYP2C19 inh 68, CYP2C9 inh 86
COc1cc(-c2noc(CCC(N)=O)n2)cc(OC)c1OC	none
C=CCN(CC=C)S(=O)(=O)c1ccc(NC(=S)NC(=O)c2ccc(-c3ccccc3)cc2)cc1	CYP2C9 inh 62
CCN1CCC(NC(=O)c2cc(OC)c(OC)cc2OC)CC1	none
CCC(C(=O)NC(C)(C)C)N(C(=O)Cn1nnc(-c2cccs2)n1)c1cnc2ccccc2c1 (stereo not drawn)	Measles CPE 80.2, CYP2C9 inh 64.9
CC(/C=N/Nc1nnc2c(n1)[nH]c1ccccc12)=C\c1ccco1	CYP2C19 inh 80
COc1ccc(-c2nc(-c3cccc(C)c3)[nH]c(=O)c2C#N)cc1	CYP2C9 inh 52
Cc1ccc(-c2noc(C3CCCN(C(=O)c4c(F)cccc4F)C3)n2)cc1 (stereo not drawn)	CYP2C19 inh 78, CYP2C9 inh 91
O=C(COc1ccc2c(C(F)(F)F)cc(=O)oc2c1)Nc1ccc(N2CCOCC2)cc1	none (no result: CYP2C19 inh, CYP2C9 act, CYP2C19 act, CYP2C9 inh)
O=C(CCc1ccc(S(=O)(=O)NC2CCCCC2)cc1)N(Cc1ccccc1)Cc1ccccc1	CYP2C19 inh 70, CYP2C9 inh 88
S=C(NCCCc1ccccc1)Nc1ccccc1Cl	none (no result: CYP2C19 inh, CYP2C9 act, CYP2C19 act, CYP2C9 inh)
CCOC(=O)/C(C#N)=C1/SC(C)C(=O)N1c1ccc(Br)cc1 (stereo not drawn)	CYP2C19 inh 95, CYP2C9 inh 72
CCC(C)[C@H](NC(=O)NC1CC1)C(=O)O (stereo partly drawn)	none
CC1(C)Cc2c(C#N)c(SCC(=O)c3ccccc3)nc(N3CCOCC3)c2CO1	CYP2C19 inh 62, CYP2C9 inh 92
O=S(=O)(c1ccc(Cl)cc1)c1ccccn1	CYP2C9 act 2.1
N#Cc1c(N2CCCC2)nc(N)c2c(N)nc(N3CCCC3)cc12	CYP2C9 inh 61
CC(C)C(OC(=O)c1cccs1)C(=O)NCc1cccs1 (stereo not drawn)	CYP2C19 inh 91, CYP2C9 inh 66
CSc1ccccc1NC(=O)COc1ccc(Cl)cc1C	none (no result: CYP2C19 inh, CYP2C9 act, CYP2C19 act, CYP2C9 inh)
CC1(C)CC2CC(C)(CN2S(=O)(=O)c2ccc(N)cc2)C1 (stereo not drawn)	CYP2C19 inh 74.5
O=C(C1CCCCC1)N(Cc1ccccc1)c1ccccn1	none
CCOC(=O)c1nnn(-c2nn3nnnc3c3ccccc23)c1C	CYP2C9 inh 55
CC(NC(=O)c1cccs1)c1nnc(SCc2ccc(Cl)cc2Cl)n1C (stereo not drawn)	none (no result: CYP2C19 inh, CYP2C9 act, CYP2C19 act, CYP2C9 inh)
COC(=O)CSC1=C(C#N)C(c2ccccc2)CC(=O)N1 (stereo not drawn)	none
CC(=O)c1ccc(NC(=O)c2ccc(S(=O)(=O)N3CCCC3)cc2)cc1	none
CC(=O)c1cc(C#N)c(Oc2ccc(F)cc2)nc1C	none
OCCNc1cc(-n2nc(-c3ccccc3)cc2-c2ccccc2)ncn1	none
O=C(CSc1ccc2c(c1)OCCO2)Nc1ccc(Cl)cn1	CYP2C19 inh 71
CCSc1nnc(NC(=O)c2c(-c3ccccc3Cl)noc2C)s1	CYP2C19 inh 99.6, CYP2C9 inh 94.7
COc1cc(S(=O)(=O)Nc2ccccc2)ccc1NC=O	none
O=C(NC1CCCC1)C(c1ccco1)N(Cc1ccccc1)C(=O)c1csnn1 (stereo not drawn)	CYP2C19 inh 71
CC(OC(=O)c1ccccc1NS(=O)(=O)c1cccc(N)c1)C(=O)N(C)Cc1ccccc1 (stereo not drawn)	none (no result: CYP2C19 inh, CYP2C9 act, CYP2C19 act, CYP2C9 inh)
COc1ccc(CC(=O)N2CCN=C2SC)cc1	none
CCCCCCCCn1c(N2CCN(c3cccc(Cl)c3)CC2)nc2c1c(=O)[nH]c(=O)n2C	CYP2C9 inh 52
CCOc1ccc(S(=O)(=O)N(C)c2ccc(OCC(=O)N3CCOCC3)cc2)cc1	CYP2C9 inh 74.4
Cc1cccc(N(C2C=CS(=O)(=O)C2)S(=O)(=O)c2ccccc2)c1 (stereo not drawn)	none
Cc1noc2ncnc(Oc3ccccc3)c12	CYP2C19 inh 75.9
COC(=O)C(Nc1ccccc1Cl)(c1cc(C)c(O)c(C)c1)C(F)(F)F (stereo not drawn)	CYP2C19 inh 100, CYP2C9 inh 99
CCOC(=O)c1c(N)nn(C(=O)C(C)C)c1-c1ccccc1	CYP2C19 inh 69
CCN(CC)CCNC(=O)c1ccc(Cl)c(S(=O)(=O)Nc2ccccc2OC)c1	none
O=C(Nc1ccccc1Cl)ON=C1c2ccccc2-c2ccccc21	CYP2C9 inh 78
Cc1ccccc1CS(=O)(=O)c1cnc2ccccc2n1	CYP2C19 inh 93, CYP2C9 act 2.3
CSc1ccc(-c2nnn(Cc3ccc(C)cc3)n2)cc1	CYP2C19 inh 62
COc1ccc2c(c1)Cc1sc(NC(=O)c3cccs3)nc1-2	CYP2C19 inh 70, CYP2C9 inh 85
O=C(Nc1ccc(S(=O)(=O)Nc2nccs2)cc1)c1ccc(S(=O)(=O)N2CCOCC2)cc1	Measles CPE 67 (no result: CYP2C19 inh, CYP2C9 act, CYP2C19 act, CYP2C9 inh)
Cc1ccc([N+](=O)[O-])cc1S(=O)(=O)N(C(=O)c1ccncc1)c1ccc2oc3c(c2c1)CCCC3	none (no result: CYP2C19 inh, CYP2C9 act, CYP2C19 act, CYP2C9 inh)
Cc1cccc(-n2c(-c3ccncc3)n[nH]c2=S)c1	none (no result: CYP2C19 inh, CYP2C9 act, CYP2C19 act, CYP2C9 inh)
CCOC(=O)C1=C(CS(=O)(=O)c2ccc(F)c(C)c2)NC(=O)NC1c1ccc(O)c(O)c1 (stereo not drawn)	CYP2C19 inh 69
C=CCOc1cccc(C2C(C(=O)c3ccco3)=C(O)C(=O)N2Cc2ccncc2)c1 (stereo not drawn)	CYP2C9 inh 83.9
